VDR inhibitor: Inhibitors of the vitamin D receptor (VDR): qHTS | VDR-SRC2-3 peptide fluorescence polarization, 2 h | Potency, µM, actives largely listed as inhibitors | actives 0.93% (n = 400,000) | AID 504847, 2011
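FP read-out; VDR + SRC2-3 coactivator peptide; 23 nl compound by pintool; 2 h RT incubation; reagents held at 4 deg C, protected from light.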
PLK1 PBD block: qHTS for Inhibitors of PLK1-PDB (polo-like kinase 1 - polo-box domain): Primary Screen | Potency, µM, most hits filed as inhibitors | Serine/threonine-protein kinase PLK1 (Homo sapiens), P53350 | Plk1 PBD binding of FITC phosphopeptide, fluorescence polarization | actives 2.8% (n = 360,000); note: series mostly up to about 57 µM; nearly all actives have a fitted effect of over 65% in size
FEN1 inhibitor: qHTS Assay for the Inhibitors of Human Flap endonuclease 1 (FEN1) | P39748 | Recombinant FEN1 flap cleavage, fluorescence, 15 min | Potency, µM (doses to about 114 µM), hits mostly inhibitors | actives 0.35% (n = 390,000); note: nearly all actives have a fitted effect of over 65% in size
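Quantitative HTS format: each compound was titrated, incubated with 10 nM nuclease for 15 min at room temperature, then challenged with flap substrate at 50 nM final. Signal change over 15 min gave concentration–effect curves.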
WRN inhibitor: qHTS for Inhibitors of WRN Helicase | Bifunctional 3'-5' exonuclease/ATP-dependent helicase WRN (Homo sapiens), Q14191 | WRN helicase unwinding, fluorescent forked duplex, kinetic | Potency, µM (titrated, usually from 114 µM), actives largely listed as inhibitors | actives 0.46% (n = 360,000) | AID 651768, 2012; note: nearly all actives have a fitted effect of over 55% in size
Target sequence (Q14191 whole entry, looked up): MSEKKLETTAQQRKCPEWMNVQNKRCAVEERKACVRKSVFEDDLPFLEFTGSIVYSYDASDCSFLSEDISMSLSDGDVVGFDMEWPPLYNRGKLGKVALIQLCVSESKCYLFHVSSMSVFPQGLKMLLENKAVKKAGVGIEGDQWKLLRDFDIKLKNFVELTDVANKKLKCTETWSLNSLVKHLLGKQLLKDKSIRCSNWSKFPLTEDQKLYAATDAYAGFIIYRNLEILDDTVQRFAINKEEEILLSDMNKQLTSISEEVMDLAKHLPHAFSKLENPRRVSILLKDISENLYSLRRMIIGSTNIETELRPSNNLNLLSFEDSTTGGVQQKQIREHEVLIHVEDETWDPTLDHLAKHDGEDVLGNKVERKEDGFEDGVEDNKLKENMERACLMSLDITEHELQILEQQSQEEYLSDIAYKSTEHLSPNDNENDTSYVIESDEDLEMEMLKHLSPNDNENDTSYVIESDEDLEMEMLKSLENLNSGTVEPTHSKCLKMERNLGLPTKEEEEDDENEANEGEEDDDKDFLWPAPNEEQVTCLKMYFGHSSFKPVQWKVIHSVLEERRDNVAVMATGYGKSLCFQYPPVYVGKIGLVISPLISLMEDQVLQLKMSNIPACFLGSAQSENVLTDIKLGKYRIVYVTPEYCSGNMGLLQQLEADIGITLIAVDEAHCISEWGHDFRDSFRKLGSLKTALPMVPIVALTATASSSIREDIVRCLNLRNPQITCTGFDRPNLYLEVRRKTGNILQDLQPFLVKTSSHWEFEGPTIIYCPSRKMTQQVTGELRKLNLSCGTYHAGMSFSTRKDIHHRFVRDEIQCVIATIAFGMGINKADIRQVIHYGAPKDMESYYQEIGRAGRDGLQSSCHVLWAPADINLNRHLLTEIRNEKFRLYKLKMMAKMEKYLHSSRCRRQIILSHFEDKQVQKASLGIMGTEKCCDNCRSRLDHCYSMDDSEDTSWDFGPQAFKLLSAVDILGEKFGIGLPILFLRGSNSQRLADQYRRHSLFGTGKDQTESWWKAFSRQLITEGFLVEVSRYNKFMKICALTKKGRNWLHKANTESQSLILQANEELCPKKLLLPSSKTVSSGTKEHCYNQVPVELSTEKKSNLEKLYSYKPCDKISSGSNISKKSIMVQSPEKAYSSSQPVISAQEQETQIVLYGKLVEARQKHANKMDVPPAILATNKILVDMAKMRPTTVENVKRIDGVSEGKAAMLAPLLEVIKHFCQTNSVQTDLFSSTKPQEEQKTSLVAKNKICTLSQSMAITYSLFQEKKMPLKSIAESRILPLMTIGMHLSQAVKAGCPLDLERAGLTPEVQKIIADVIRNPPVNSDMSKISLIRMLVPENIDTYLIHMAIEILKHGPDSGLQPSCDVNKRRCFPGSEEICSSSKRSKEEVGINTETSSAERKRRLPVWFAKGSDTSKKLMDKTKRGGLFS
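Kinetic red-fluorescence monitoring (525/598 nm) tracks WRN helicase activity after 100 nM fluorophore-quencher forked duplex and 2 mM ATP are added to 20 nM enzyme pretreated 15 min at room temperature with compound.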
PI5P4K alpha inh: qHTS for Inhibitors of phosphatidylinositol 5-phosphate 4-kinase (PI5P4K); actives 1.2% (n = 330,000); max response, %; PI5P4Kalpha enzyme, ADP-Glo luminescence, 60 min; active compounds read low; active = max response of -50% or lower; inconclusive = between -30% and -50%; inactive = -30% or higher; note: value at the top dose of about 77 µM
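Reactions run in 0.038 M HEPES pH 7.4, 0.28 mM EGTA, 0.1% CHAPS and 5% DMSO, with PI5P4Kalpha, substrate, compound and 5 microM ATP final, one hour at room temperature. Readout is ADP-Glo luminescence.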
TCR activator: Activators of T cell receptors: qHTS campaign. primary human leukocytes, anti-CD3, IL-2 HTRF, 48 h. Potency, µM (highest dose often 9.22 µM), hits mostly activators. 330,000 tested, under 10 active. AID 504894, 2011
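Readout: HTRF IL-2, Eu-cryptate/d2 antibody pair, 320nm excitation, 665nm emission. Stimulus: a-CD3 beads, no co-stimulation. Cells: primary human leukocytes. Exposure: 48 hr with compound.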
Numbers stand for hits; . = inactive; ? = inconclusive; / = no result shown; ! = repeats disagree; [ ] = dose if it differs, or a comment. An excerpt weighted towards active compounds, which were near 3.7% of everything screened. Unless noted, calls come from the whole dose curve; as a rule, active = well fitted curve in the direction sought with a large enough effect; inconclusive = small, poorly fitted or top-dose-only effect, or another doubt; inactive = no such curve, though single readings can be large; an effect the other way counts as inactive or inconclusive.

SMILES	VDR inhibitor	PLK1 PBD block	FEN1 inhibitor	WRN inhibitor	PI5P4K alpha inh	TCR activator
O=C(CC[N+](=O)[O-])OCC1OC(O)C(OC(=O)CC[N+](=O)[O-])[C@@H](OC(=O)CC[N+](=O)[O-])C1OC(=O)CC[N+](=O)[O-] (some centres undefined)	.	/	/	/	/	/
CC1(C)[C@@H](O)C[C@H]2[C@](C)(O)[C@@H]3CC[C@H]4[C@@H](O)[C@@]3(C[C@@H](O)[C@@]21O)C[C@@]4(C)O	.	/	/	/	/	/
CC(=O)NC1N=C(C)N(c2ccccc2)C1=O (centres undefined)	?	27µM	.	.	.	.
COc1cccc2c1C(=O)c1c(O)c3c(c(O)c1C2=O)C[C@@](O)(C(=O)CO)C[C@@H]3O[C@H]1C[C@H](N)[C@H](OC2CCCCO2)[C@H](C)O1 (some centres undefined)	.	/	18µM	/	/	/
O=C1C=CC(=O)c2c(O)cccc21	40µM	/	/	/	/	/
CCN(CC)c1ccc(N=Cc2c(O)[nH]c(=O)[nH]c2=O)cc1	79µM	.	.	.	?	/
CCN1C(=O)NC(=O)/C(=C/c2cc(C)n(-c3sc(C)c(C)c3C#N)c2C)C1=O	?	2.1µM	?	?	?	.
O=C1c2ccccc2C(=O)c2ccccc21	.	/	/	/	/	/
COc1cc(/C=C/C(=O)c2c(O)n(CCc3ccccc3)c(=O)[nH]c2=O)ccc1O	45µM	.	?	.	-65	.
COc1cc2c(c3oc4cccc(O)c4c(=O)c13)C1C=CO[C@@H]1O2 (some centres undefined)	.	/	/	/	/	/
CCN1/C(=C\C=C\C2=[N+](CC)c3ccccc3C2(C)C)C(C)(C)c2ccccc21	.	.	45µM	45µM	?	.
C/C(=N\Nc1cccc2ccccc12)c1c(O)n(Cc2ccccc2)c(=O)[nH]c1=O	.	.	.	.	-55	.
CC[n+]1c(/C=C/N(C)c2ccccc2)sc2ccc(Cl)cc21	.	.	?	50µM	/	.
CCC(=O)OC1(c2ccccc2)CCN(C)CC1C (centres undefined)	.	24µM	.	.	.	.
C=C1C2C[C@]3(C4CC5[C@@]6(C)CC[C@H](O)[C@@]5(C3CC2=O)C4[N+]([O-])(CC)C6)[C@@H]1O (some centres undefined)	.	/	/	/	/	/
COC(=O)Cn1cc(/C=C2\C(=O)NC(=O)N(c3ccc(OC)cc3)C2=O)c2ccccc21	.	?	.	.	.	.
C/C(=N\NC(=O)c1ccncc1)c1c(O)n(-c2ccccc2)c(=O)[nH]c1=O	.	.	.	.	.	.
CCn1nc(/C=C/c2ccccc2)nc2c(=O)n(C)c(=O)nc1-2	?	24µM	.	.[11.6 µM]	.	.
Oc1cc2c(cc1O)[C@H]1c3ccccc3CN[C@H]1CC2	.	/	/	/	/	/
C[C@@H]1O[C@@H](O[C@H]2CC[C@@H](O[C@H]3[C@H](O)C[C@H](c4ccc5c(c4O)C(=O)C4=C(C5=O)[C@@]5(O)C(=O)C[C@](C)(O[C@H]6CC[C@H](O[C@H]7C=CC(=O)[C@H](C)O7)[C@H](C)O6)C[C@@]5(O)C=C4)O[C@@H]3C)O[C@H]2C)C=CC1=O	2µM	/	/	/	/	/
CCC(=O)OC1(c2ccccc2)C(C)CN(C)CC1C (centres undefined)	.	.	.	.	.	.
COc1ccc(N2C(=O)NC(=O)/C(=C\c3cn(CC(=O)N4CCOCC4)c4ccccc34)C2=O)c(OC)c1	?	11µM	?	.	.	.
Cc1cc(OC(=O)N(C)C)n(-c2ccccc2)n1	.	.	.	.	.	.
Oc1c(Cl)c(Cl)c(Cl)c(Cl)c1Cl	89µM	27µM	.	.	?	.
COCCNC(=O)Cn1cc(/C=C2\C(=O)NC(=O)N(c3ccccc3F)C2=O)c2ccccc21	.	3µM	.	.	.	.
SMILES	VDR inhibitor	PLK1 PBD block	FEN1 inhibitor	WRN inhibitor	PI5P4K alpha inh	TCR activator
CCOC(=O)c1c(-n2c(C)cc(/C=C3/C(=O)NC(=O)N(CC)C3=O)c2C)sc2c1CCCC2	.	?	.	.	.	.
COC(=O)C12CC3=CC(CC3=O)Cc3ccccc3[C@@H]1CNC2=O (some centres undefined)	.	/	/	/	/	/
CCOC(=O)c1c(NC(NC(=O)CF)C(Cl)(Cl)Cl)sc2c1CCCC2 (centres undefined)	45µM	12µM	.	.	.	.
C=CCN1CC[C@]23c4c5ccc(O)c4O[C@@H]2/C(=N/N=C2\CC[C@@]4(O)C6Cc7ccc(O)c8c7[C@@]4(CCN6CC=C)[C@@H]2O8)CC[C@@]3(O)C1C5	.	/	/	/	/	/
Cc1ccnc(-n2c(C)cc(C=C3C(=O)N(C)C(=S)N(C)C3=O)c2C)c1	?	1.2µM	.	?	?	.
COC(=O)Cn1cc(C=C2C(=O)NC(=O)NC2=O)c2ccccc21	.	?	?	.	.	.
CCCCn1c(O)c(C(C)=NCCc2ccccc2)c(=O)[nH]c1=O	.	.	.	.	.	.
CCn1nc(-c2cccs2)nc2c(=O)n(C)c(=O)nc1-2	.	.	.	.	.	.
CCCC1(CCC)C(=O)NC(=NCc2ccccc2)NC1=O	.	?	.	.	.	.
CN1C(=O)N(C)C(=O)C2(Cc3c(nc4ccccn4c3=O)N3CCc4ccccc4C32)C1=O (centres undefined)	.	17µM	.	.	.	/
CCc1nnc(NS(=O)(=O)c2ccc(N=Cc3c(O)n(-c4ccc(Cl)cc4)c(=O)[nH]c3=O)cc2)s1	.	27µM	.	.	?	.
C[C@H](NC(=O)[C@@H](N)Cc1ccc(O)cc1)C(=O)N[C@@H](Cc1ccccc1)C(=O)NCC(=O)N[C@@H](Cc1ccc(O)cc1)C(=O)N1CCC[C@H]1C(=O)N[C@@H](CO)C(N)=O	.	/	/	/	/	/
COCCNC(=O)Cn1cc(/C=C2\C(=O)NC(=O)N(c3cccc(C)c3C)C2=O)c2ccccc21	?	3.8µM	.	?	.	.
CCN(CC)c1ccc(N=Cc2c(O)n(-c3ccccc3)c(=O)[nH]c2=O)cc1	.	.	.	.	.	.
CCN(CC)C(=O)c1c(C)[nH]c(=S)c(C#N)c1-c1ccco1	?	2.7µM	.	50µM	-96	.
S=C(S)N1CCCC1	20µM!	?	.	.	.	.
C/C(=N\NC(=O)c1ccccc1)c1c(O)n(Cc2ccccc2)c(=O)[nH]c1=O	.	.	.	.	-68	.
S=C=NCc1ccccc1	40µM	/	/	/	/	/

Assay outcomes (PubChem)
